# Tests used:
# Assay in all cases: DAPPL (digital affinity profiling via proximity ligation, sequencing); 10 mM Tris-HCl pH 7.5, 50 mM NaCl, 1 mM DTT, 4% glycerol, room temperature, 30 min; GST-TFs on glutathione beads, 16-mer random dsDNA library, 0.1% formaldehyde crosslink after washing; high values mean tight binding
# FEV = target: T1, FEV (Homo sapiens, UniProt Q99581 1-238); conditions: protein: recombinant; tags: N-terminal GST; dsDNA, one strand shown
# T1 sequence: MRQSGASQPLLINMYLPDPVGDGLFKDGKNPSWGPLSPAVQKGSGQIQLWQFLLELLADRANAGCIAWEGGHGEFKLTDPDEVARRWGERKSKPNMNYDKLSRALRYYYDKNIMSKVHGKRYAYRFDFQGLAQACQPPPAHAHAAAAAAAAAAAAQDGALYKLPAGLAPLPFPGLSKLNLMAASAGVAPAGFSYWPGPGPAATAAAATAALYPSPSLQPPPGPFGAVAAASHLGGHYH
# How it was run: (§1)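 Human transcription factors fused to GST were expressed in yeast, captured on glutathione beads, given DNA barcodes and pooled with a GST-only negative control. Pools were incubated with 200 nmole of a 16-mer random double-stranded DNA library in Tris/NaCl/DTT/glycerol buffer at room temperature for 30 min. They were then washed, crosslinked with 0.1% formaldehyde, proximity-ligated (BsaI/T4 ligase, 1 h, 37 °C), PCR-amplified and sequenced on an Illumina NextSeq500. Binding signal is each 6-mer's read frequency for a factor divided by its frequency for the GST control.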
# ETV5 = ETV5 (Homo sapiens, UniProt P41161 1-510); conditions: protein: recombinant; tags: N-terminal GST; dsDNA, one strand shown
# Chain of ETV5 (P41161 whole entry): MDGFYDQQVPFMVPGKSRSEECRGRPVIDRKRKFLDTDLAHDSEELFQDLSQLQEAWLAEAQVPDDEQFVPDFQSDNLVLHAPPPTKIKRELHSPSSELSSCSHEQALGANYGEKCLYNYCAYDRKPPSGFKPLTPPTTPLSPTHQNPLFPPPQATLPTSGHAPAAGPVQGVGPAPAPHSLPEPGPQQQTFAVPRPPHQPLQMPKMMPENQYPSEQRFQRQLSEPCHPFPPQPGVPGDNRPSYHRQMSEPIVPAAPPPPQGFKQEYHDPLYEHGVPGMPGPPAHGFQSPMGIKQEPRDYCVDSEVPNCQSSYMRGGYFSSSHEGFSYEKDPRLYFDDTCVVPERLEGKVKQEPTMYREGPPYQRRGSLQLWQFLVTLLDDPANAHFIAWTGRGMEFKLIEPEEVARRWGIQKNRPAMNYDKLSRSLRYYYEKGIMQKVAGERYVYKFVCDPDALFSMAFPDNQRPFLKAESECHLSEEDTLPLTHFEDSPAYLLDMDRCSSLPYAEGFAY
# How it was run: as §1
# HSF1 = HSF1 (Homo sapiens, UniProt Q00613 1-529); conditions: protein: recombinant; tags: N-terminal GST; chain copies: 3; dsDNA, one strand shown
# Chain of HSF1 (Q00613 whole entry): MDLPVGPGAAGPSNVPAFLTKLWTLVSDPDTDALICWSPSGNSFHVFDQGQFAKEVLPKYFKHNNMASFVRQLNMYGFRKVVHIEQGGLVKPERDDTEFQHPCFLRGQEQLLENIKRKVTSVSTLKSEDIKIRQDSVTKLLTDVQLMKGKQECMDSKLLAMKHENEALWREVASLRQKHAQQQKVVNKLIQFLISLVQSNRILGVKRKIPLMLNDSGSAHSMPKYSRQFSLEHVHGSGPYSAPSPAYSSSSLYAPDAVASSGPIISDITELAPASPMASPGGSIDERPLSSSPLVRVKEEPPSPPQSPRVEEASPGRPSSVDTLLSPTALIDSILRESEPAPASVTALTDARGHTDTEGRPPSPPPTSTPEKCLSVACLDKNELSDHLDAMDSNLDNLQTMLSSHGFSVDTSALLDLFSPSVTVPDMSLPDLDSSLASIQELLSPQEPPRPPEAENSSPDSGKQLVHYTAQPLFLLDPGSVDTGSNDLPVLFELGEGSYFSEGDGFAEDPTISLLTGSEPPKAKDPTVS
# How it was run: as §1
# SPIC = target: T2, SPIC (Homo sapiens, UniProt Q8N5J4 1-248); conditions: protein: recombinant; tags: N-terminal GST; dsDNA, one strand shown
# T2 sequence: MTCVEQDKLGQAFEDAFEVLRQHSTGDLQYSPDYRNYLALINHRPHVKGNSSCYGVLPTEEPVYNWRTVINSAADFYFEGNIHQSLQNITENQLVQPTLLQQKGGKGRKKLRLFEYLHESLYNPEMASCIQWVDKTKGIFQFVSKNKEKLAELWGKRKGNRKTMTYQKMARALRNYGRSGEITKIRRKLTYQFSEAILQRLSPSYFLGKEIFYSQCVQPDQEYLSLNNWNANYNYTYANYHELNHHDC
# How it was run: as §1
# ELF4 = ELF4 (Homo sapiens, UniProt Q99607 1-663); conditions: protein: recombinant; tags: N-terminal GST; dsDNA, one strand shown
# Chain of ELF4 (Q99607 whole entry): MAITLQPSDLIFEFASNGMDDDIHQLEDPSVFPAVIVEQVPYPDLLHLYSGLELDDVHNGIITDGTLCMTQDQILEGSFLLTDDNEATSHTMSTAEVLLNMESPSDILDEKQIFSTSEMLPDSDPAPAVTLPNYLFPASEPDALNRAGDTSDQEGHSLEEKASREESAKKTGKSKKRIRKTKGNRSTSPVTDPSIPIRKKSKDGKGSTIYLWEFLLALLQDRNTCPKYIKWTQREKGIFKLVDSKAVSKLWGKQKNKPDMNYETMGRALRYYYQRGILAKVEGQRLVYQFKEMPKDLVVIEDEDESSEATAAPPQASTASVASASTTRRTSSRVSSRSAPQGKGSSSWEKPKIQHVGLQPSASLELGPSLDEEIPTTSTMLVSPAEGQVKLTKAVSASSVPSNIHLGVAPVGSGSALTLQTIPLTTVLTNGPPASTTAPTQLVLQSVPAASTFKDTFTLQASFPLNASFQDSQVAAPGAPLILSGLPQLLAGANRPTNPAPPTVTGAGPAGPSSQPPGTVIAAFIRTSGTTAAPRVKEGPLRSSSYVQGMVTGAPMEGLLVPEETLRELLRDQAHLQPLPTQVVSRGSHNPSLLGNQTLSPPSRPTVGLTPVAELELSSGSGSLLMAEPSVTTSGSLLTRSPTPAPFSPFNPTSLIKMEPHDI
# How it was run: as §1
# ELK4 = target: T3, ELK4 (Homo sapiens, UniProt P28324-2 1-405); conditions: protein: recombinant; tags: N-terminal GST; dsDNA, one strand shown
# T3 sequence: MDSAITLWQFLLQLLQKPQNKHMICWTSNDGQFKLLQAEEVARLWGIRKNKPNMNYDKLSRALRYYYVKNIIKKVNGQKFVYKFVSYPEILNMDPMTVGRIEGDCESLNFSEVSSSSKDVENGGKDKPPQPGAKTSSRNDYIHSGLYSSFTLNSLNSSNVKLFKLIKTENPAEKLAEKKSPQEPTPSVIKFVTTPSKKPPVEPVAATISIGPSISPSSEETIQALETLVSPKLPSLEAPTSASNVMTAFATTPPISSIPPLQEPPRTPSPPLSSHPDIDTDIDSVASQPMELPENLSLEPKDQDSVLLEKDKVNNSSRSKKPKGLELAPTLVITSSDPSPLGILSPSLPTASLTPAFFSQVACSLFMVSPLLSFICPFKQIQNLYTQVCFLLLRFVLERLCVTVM
# How it was run: as §1
# ETV2 = target: T4, ETV2 (Homo sapiens, UniProt O00321 1-342); conditions: protein: recombinant; tags: N-terminal GST; dsDNA, one strand shown
# T4 sequence: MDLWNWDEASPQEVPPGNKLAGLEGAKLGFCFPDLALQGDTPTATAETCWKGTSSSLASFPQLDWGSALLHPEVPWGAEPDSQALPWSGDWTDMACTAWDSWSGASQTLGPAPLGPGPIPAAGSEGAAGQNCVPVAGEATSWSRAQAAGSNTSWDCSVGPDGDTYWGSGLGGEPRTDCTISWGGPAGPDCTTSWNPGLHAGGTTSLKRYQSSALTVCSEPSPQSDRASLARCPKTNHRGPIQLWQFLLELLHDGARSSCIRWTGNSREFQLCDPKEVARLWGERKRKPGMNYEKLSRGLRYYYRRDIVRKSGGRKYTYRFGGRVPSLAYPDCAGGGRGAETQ
# How it was run: as §1
# ELF3 = target: T5, ELF3 (Homo sapiens, UniProt P78545 1-371); conditions: protein: recombinant; tags: N-terminal GST; dsDNA, one strand shown
# T5 sequence: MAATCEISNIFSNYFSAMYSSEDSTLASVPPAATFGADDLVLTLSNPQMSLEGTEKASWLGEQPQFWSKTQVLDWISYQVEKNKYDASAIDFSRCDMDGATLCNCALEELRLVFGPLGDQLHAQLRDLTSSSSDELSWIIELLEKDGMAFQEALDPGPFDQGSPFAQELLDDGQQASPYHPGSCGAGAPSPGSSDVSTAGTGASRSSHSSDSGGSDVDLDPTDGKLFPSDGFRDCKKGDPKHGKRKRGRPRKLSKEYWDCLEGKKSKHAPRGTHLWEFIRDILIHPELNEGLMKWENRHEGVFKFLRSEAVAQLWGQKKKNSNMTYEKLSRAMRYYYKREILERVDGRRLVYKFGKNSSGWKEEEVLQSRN
# How it was run: as §1
# CRX = CRX (Homo sapiens, UniProt O43186 1-299); conditions: protein: recombinant; tags: N-terminal GST; dsDNA, one strand shown
# Chain of CRX (O43186 whole entry): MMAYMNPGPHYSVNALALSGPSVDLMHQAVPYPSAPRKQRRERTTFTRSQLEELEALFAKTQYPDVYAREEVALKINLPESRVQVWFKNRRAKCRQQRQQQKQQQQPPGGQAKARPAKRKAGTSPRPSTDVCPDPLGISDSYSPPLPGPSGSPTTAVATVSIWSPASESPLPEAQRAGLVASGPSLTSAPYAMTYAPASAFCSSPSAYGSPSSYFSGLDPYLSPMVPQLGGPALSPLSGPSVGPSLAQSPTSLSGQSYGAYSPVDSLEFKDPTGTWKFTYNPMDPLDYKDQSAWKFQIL
# How it was run: as §1
# ETV1 = ETV1 (Homo sapiens, UniProt P50549 1-477); conditions: protein: recombinant; tags: N-terminal GST; dsDNA, one strand shown
# Chain of ETV1 (P50549 whole entry): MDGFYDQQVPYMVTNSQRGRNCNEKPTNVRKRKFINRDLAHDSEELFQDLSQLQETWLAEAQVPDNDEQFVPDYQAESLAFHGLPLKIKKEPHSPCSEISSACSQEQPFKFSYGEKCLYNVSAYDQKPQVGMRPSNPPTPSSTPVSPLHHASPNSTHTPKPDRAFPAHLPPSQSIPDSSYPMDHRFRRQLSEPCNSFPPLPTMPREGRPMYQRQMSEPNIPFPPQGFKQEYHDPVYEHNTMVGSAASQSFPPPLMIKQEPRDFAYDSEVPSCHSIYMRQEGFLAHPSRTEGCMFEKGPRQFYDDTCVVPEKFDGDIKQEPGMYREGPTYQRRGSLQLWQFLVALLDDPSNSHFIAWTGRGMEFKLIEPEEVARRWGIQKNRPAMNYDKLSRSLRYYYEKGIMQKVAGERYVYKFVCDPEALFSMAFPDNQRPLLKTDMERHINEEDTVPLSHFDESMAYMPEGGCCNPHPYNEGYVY
# How it was run: as §1
# ERF = target: T6, ERF (Homo sapiens, UniProt P50548 1-548); conditions: protein: recombinant; tags: N-terminal GST; dsDNA, one strand shown
# T6 sequence: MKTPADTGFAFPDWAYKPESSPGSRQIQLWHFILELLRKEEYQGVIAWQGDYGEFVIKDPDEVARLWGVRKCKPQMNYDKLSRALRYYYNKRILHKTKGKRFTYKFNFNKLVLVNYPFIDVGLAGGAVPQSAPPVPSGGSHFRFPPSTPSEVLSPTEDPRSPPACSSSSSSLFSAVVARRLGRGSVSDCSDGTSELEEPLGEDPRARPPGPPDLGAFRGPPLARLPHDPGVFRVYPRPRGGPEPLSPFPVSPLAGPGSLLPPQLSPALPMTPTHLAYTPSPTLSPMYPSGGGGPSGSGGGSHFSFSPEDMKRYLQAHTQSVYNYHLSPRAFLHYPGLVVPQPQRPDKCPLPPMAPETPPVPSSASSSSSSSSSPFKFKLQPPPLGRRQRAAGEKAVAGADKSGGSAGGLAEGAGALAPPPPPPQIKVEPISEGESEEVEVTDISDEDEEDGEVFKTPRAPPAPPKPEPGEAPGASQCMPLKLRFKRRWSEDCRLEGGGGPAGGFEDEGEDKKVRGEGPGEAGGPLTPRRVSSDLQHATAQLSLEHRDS
# How it was run: as §1
# ETV3L = target: T7, ETV3L (Homo sapiens, UniProt Q6ZN32 1-361); conditions: protein: recombinant; tags: N-terminal GST; dsDNA, one strand shown
# T7 sequence: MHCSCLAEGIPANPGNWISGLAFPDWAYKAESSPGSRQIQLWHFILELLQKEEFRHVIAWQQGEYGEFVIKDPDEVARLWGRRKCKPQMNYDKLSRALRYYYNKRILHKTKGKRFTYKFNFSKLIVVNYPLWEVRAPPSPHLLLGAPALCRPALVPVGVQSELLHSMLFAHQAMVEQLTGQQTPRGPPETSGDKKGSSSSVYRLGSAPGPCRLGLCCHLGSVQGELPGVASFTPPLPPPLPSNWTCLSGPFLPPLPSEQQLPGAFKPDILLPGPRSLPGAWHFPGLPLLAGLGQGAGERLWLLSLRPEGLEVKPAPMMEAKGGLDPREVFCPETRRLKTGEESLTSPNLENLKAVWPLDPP
# How it was run: as §1
# ETS2 = target: T8, ETS2 (Homo sapiens, UniProt P15036 1-469); conditions: protein: recombinant; tags: N-terminal GST; dsDNA, one strand shown
# T8 sequence: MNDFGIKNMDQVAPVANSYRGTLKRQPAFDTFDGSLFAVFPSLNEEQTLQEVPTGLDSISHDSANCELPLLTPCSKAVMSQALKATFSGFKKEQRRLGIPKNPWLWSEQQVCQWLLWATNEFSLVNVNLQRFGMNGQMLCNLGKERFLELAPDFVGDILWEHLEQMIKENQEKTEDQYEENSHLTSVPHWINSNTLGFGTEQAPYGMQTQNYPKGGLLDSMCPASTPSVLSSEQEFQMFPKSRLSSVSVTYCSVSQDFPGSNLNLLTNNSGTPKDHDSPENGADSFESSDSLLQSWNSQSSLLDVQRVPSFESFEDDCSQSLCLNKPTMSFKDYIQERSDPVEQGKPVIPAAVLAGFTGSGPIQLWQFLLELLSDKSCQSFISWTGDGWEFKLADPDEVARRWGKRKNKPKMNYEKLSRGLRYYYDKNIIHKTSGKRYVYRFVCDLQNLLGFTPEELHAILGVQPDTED
# How it was run: as §1
# SPDEF = target: T9, SPDEF (Homo sapiens, UniProt O95238 1-335); conditions: protein: recombinant; tags: N-terminal GST; dsDNA, one strand shown
# T9 sequence: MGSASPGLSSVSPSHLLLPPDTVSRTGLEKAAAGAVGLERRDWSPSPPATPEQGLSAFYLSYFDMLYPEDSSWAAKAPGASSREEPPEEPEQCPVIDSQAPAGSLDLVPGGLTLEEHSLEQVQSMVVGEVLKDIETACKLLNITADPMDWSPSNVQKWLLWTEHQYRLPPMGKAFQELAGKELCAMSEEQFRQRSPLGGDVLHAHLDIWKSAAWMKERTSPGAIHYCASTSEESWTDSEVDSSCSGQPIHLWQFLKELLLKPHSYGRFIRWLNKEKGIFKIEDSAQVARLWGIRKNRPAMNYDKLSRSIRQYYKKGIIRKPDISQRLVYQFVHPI
# How it was run: as §1
# ETV7 = target: T10, ETV7 (Homo sapiens, UniProt Q9Y603 1-341); conditions: protein: recombinant; tags: N-terminal GST; dsDNA, one strand shown
# T10 sequence: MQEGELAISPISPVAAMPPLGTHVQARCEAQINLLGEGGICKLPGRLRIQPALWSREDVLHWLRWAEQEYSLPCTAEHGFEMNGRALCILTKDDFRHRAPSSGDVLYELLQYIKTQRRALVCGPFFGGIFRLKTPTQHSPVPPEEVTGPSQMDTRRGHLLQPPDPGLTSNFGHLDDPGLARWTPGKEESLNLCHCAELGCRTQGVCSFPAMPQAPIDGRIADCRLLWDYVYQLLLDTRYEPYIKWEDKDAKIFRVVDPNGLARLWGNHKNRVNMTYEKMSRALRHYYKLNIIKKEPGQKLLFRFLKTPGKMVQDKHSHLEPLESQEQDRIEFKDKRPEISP
# How it was run: as §1
# ELF5 = target: T11, ELF5 (Homo sapiens, UniProt Q9UKW6-2 1-255); conditions: protein: recombinant; tags: N-terminal GST; dsDNA, one strand shown
# T11 sequence: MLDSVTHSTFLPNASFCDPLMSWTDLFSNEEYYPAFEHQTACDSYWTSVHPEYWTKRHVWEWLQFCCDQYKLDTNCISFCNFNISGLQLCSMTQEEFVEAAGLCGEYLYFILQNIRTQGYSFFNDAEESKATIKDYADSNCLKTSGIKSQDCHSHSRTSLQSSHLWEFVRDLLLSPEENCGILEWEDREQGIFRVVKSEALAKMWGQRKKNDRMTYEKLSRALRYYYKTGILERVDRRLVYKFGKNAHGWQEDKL
# How it was run: as §1
# ETV3 = target: T12, ETV3 (Homo sapiens, UniProt P41162-2 1-143); conditions: protein: recombinant; tags: N-terminal GST; dsDNA, one strand shown
# T12 sequence: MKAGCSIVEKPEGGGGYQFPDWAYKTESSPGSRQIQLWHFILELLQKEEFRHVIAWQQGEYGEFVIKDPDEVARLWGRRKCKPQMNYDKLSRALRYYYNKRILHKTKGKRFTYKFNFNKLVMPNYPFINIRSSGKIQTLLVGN
# How it was run: as §1
# ETV6 = ETV6 (Homo sapiens, UniProt P41212 1-452); conditions: protein: recombinant; tags: N-terminal GST; dsDNA, one strand shown
# Chain of ETV6 (P41212 whole entry): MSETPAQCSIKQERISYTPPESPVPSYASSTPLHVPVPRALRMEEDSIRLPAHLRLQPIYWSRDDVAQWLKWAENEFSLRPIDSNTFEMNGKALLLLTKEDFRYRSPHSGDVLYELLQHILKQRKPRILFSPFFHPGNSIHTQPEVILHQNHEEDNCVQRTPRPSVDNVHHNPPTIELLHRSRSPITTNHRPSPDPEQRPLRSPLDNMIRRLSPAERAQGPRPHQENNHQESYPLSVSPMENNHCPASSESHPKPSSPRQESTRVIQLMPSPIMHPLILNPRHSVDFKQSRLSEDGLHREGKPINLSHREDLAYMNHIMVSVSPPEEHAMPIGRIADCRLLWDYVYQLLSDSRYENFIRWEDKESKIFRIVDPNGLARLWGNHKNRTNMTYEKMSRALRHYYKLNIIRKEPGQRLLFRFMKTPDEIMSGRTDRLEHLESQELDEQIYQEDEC
# How it was run: as §1
sequence,measurement,setting,value
GCCCTA,binding signal,FEV,"1.28 fold enrichment (6-mer frequency, TF over GST control)"
same,binding signal,ETV5,"1.16 fold enrichment (6-mer frequency, TF over GST control)"
same,binding signal,HSF1,"1.13 fold enrichment (6-mer frequency, TF over GST control)"
same,binding signal,SPIC,"1.18 fold enrichment (6-mer frequency, TF over GST control)"
same,binding signal,ELF4,"1.24 fold enrichment (6-mer frequency, TF over GST control)"
same,binding signal,ELK4,"1.24 fold enrichment (6-mer frequency, TF over GST control)"
same,binding signal,ETV2,"1.06 fold enrichment (6-mer frequency, TF over GST control)"
same,binding signal,ELF3,"1.19 fold enrichment (6-mer frequency, TF over GST control)"
same,binding signal,CRX,"1.27 fold enrichment (6-mer frequency, TF over GST control)"
same,binding signal,ETV1,"1.06 fold enrichment (6-mer frequency, TF over GST control)"
same,binding signal,ERF,"1.21 fold enrichment (6-mer frequency, TF over GST control)"
same,binding signal,ETV3L,"1.17 fold enrichment (6-mer frequency, TF over GST control)"
same,binding signal,ETS2,"1.22 fold enrichment (6-mer frequency, TF over GST control)"
same,binding signal,SPDEF,"1.21 fold enrichment (6-mer frequency, TF over GST control)"
same,binding signal,ETV7,"1.12 fold enrichment (6-mer frequency, TF over GST control)"
same,binding signal,ELF5,"1.11 fold enrichment (6-mer frequency, TF over GST control)"
same,binding signal,ETV3,"1.18 fold enrichment (6-mer frequency, TF over GST control)"
same,binding signal,ETV6,"1.17 fold enrichment (6-mer frequency, TF over GST control)"
